According to the supplement of paper PMC10681739:

What follows are sequences tested against T1, ETS1 (UniProt P14921) (assay: TF binding intensity (PBM fluorescence), negative control probe (arbitrary fluorescence units); higher = stronger binding).
T1 sequence: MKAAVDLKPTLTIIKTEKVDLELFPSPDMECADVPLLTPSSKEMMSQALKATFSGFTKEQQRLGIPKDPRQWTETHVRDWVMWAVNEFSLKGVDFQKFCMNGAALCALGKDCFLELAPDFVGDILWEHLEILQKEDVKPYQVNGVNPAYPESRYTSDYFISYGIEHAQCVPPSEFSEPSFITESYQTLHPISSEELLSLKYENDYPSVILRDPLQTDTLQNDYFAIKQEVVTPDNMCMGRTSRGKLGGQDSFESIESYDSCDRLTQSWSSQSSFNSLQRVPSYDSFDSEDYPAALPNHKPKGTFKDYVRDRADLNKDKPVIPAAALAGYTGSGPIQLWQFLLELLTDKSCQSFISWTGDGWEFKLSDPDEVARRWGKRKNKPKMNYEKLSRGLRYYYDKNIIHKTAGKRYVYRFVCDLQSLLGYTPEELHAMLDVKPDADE
Description: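 gcPBM negative-control 36-bp genomic probes lacking TF binding sites. Each was incubated with recombinant human ETS1 or RUNX1 alone and detected by antibody fluorescence. Values are medians over replicate spots (4 spots for the ETS1-RUNX1 arrays, 3 for the ETS1-ETS1 array). The probes sit in constant array flanks that are not printed.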

Question: Which TF binding intensity does the source give for “TAAATCAAAAGATGACCAAGCTGGAGAGAAAAGTGA (protein concentration 10 nM)” here?
Answer: 129

Question: With “AATATCTACAGGGCTCACTCTCCCATGCTCTTCAGG (protein concentration 10 nM)” as the sequence, how does the TF binding intensity read?
Answer: 108

Question: Which TF binding intensity does the source give for “ACGGAGCTTGCTCTGGCCATCTCTGTCCCTGCCTGT (protein concentration 10 nM)” here?
Answer: 102

Question: With “AAGTATTGTAGTTGTTGTGGTAAAAACAGATAGATA (protein concentration 1 nM)” as the sequence, how does the TF binding intensity read?
Answer: 529

Question: “CCCAATCTGTAACAACCCACATCTGTTCCTTATTTG (protein concentration 1 nM)” was tested. Which TF binding intensity did it give?
Answer: 466

Question: How did the TF binding intensity turn out when “AGGTGATATCTATCCCTTTCATTTCTTCTGAACAGG (protein concentration 10 nM)” was run?
Answer: 114

Question: “TGGAAAATAATATTTCAAGACCATAATATGGCTGCT (protein concentration 10 nM)” was tested. Which TF binding intensity did it give?
Answer: 100

Question: With “AGGCCTCTGCTCTCCTGGAGCTCATGACAAGTAAAC (protein concentration 10 nM)” as the sequence, how does the TF binding intensity read?
Answer: 118

Question: With “AACTGTGACGTTACATTGCAAGGGCATGAATACAGG (protein concentration 10 nM)” as the sequence, how does the TF binding intensity read?
Answer: 131

Question: “TTGTTACACTCCACGCTTTAGCTATTTGTTGCTACT (protein concentration 10 nM)” was tested. Which TF binding intensity did it give?
Answer: 120

Question: With “TTCTTCCCACCGCAGGGCATCTGCACGGGCCGCTCA (protein concentration 10 nM)” as the sequence, how does the TF binding intensity read?
Answer: 125

Question: Which TF binding intensity does the source give for “AAACTAATCAGAATTTAACATCATACATAAATGGCA (protein concentration 10 nM)” here?
Answer: 116

Question: Which TF binding intensity does the source give for “ATACATACCTTTCACCCTCCATTGTGTGAGGCCCAG (protein concentration 10 nM)” here?
Answer: 114

Question: “GTTCATCATCTCTCGTCAAGATGATTAACGACATGG (protein concentration 10 nM)” was tested. Which TF binding intensity did it give?
Answer: 141

Question: With “CTCTACCTACAAAAAGACTGCAATTGTGTTACCTTT (protein concentration 10 nM)” as the sequence, how does the TF binding intensity read?
Answer: 132

Question: With “GGCGGCGCCGGCGGCTGCGGGGTTATCTCCGCGGCC (protein concentration 10 nM)” as the sequence, how does the TF binding intensity read?
Answer: 107

Question: Which TF binding intensity does the source give for “ACACATCAAAATGTCTGTGGTTTTTATGAAAAATAG (protein concentration 1 nM)” here?
Answer: 510

Question: For “ATTCCAATCCTATGTGCTTTAAAGCTTCTAGACATT (protein concentration 10 nM)”, which TF binding intensity is on record?
Answer: 119

Question: Which TF binding intensity does the source give for “TCCTCACGAATCTCTCTACTTCTGTTCTTGCCCATC (protein concentration 10 nM)” here?
Answer: 135

Question: With “TTGTGTTCTTATCAAATTATTAAGATTTTAGGTGAG (protein concentration 10 nM)” as the sequence, how does the TF binding intensity read?
Answer: 133

Question: For “CCCTGAGGTCTATCTTGCTGCAAATTGAATGCCTGC (protein concentration 10 nM)”, which TF binding intensity is on record?
Answer: 120

Question: “GATAGACATATAAAAACCACAAAAATCAAAACTGCA (protein concentration 1 nM)” was tested. Which TF binding intensity did it give?
Answer: 485

Question: How did the TF binding intensity turn out when “ACGAAAGTAAACAGTACTAGGTGCAGGGGCTTTAAT (protein concentration 10 nM)” was run?
Answer: 117

Question: How did the TF binding intensity turn out when “AGTCTAGTTTTGCTCTTTAAAATCACCATCTGTATC (protein concentration 10 nM)” was run?
Answer: 138

Question: For “AAACAAAGTAAGCTTTTAAGGACTCTGGTCAGAAAC (protein concentration 10 nM)”, which TF binding intensity is on record?
Answer: 101

Question: How did the TF binding intensity turn out when “TGATCTTTGCTTTGCTTTTTGAAAGATCTGGCAAGG (protein concentration 10 nM)” was run?
Answer: 104

Question: How did the TF binding intensity turn out when “CTCCCTCTCTCCCTCCCTCCCTCCCTCCCTCCCTTC (protein concentration 10 nM)” was run?
Answer: 230

Question: Which TF binding intensity does the source give for “GATGTGGCCTATAGGGATCCTTCACTTAGGCATGAG (protein concentration 10 nM)” here?
Answer: 121

Question: Which TF binding intensity does the source give for “GAAATGGAGCAGAAAACCTGGAACCCAGCTGGGAAG (protein concentration 10 nM)” here?
Answer: 117

Question: For “GCAACACTCACTCAAACCACAGTAATCAAAAGGCAC (protein concentration 1 nM)”, which TF binding intensity is on record?
Answer: 496

Question: “GTTTTGCAACTCTTATTCCAAGTGGACACCCAGAAA (protein concentration 10 nM)” was tested. Which TF binding intensity did it give?
Answer: 140

Question: Which TF binding intensity does the source give for “AACTTGAAGTCACCACATGAAAGGTTCCAATGCAGC (protein concentration 10 nM)” here?
Answer: 121

Question: “AAGGTTCTGATTCCGAGTCCCCTGAGGTGGCAGTGG (protein concentration 10 nM)” was tested. Which TF binding intensity did it give?
Answer: 111

Question: How did the TF binding intensity turn out when “AGACAGAAAAAGCCACAGCCGAGCGCCCAGCTGTGG (protein concentration 10 nM)” was run?
Answer: 95.8

Question: For “ATAAGCCAATTTTTTTTACATTTATGAAATGAGAGA (protein concentration 10 nM)”, which TF binding intensity is on record?
Answer: 105

Question: With “CGGACTGGGAGTTTGACCGCGTTGACGACGGCTCGC (protein concentration 1 nM)” as the sequence, how does the TF binding intensity read?
Answer: 446

Question: Which TF binding intensity does the source give for “TCCTCTGGTCTCTAAACCACAGCCTCCACCAGCAAC (protein concentration 1 nM)” here?
Answer: 442

Question: For “TAGTTAAGACCTCTTAAGTCATAATAATATTGCCTA (protein concentration 10 nM)”, which TF binding intensity is on record?
Answer: 102

Question: How did the TF binding intensity turn out when “ACTGCGCGCAGGGCCTGCAGCGGCAGCTGGACTGGG (protein concentration 10 nM)” was run?
Answer: 120

Question: “CTACACATTTTAAAGAAAGAGACCACAGTTCTTTAT (protein concentration 10 nM)” was tested. Which TF binding intensity did it give?
Answer: 122
